ALOX12 inhib: qHTS Assay for Inhibitors of 12-hLO (12-human lipoxygenase). purified 12-hLO, xylenol orange hydroperoxide absorbance. Potency, µM (titrated, usually from 57.1 µM), for inactives: top-dose activity change, negative = inhibition, usual class: inhibitors. 0.12% of 150,000 active; note: potency is the fitted concentration of half-maximal effect; nearly all actives have a fitted effect of over 55% in size
Target sequence (P18054 whole entry, looked up): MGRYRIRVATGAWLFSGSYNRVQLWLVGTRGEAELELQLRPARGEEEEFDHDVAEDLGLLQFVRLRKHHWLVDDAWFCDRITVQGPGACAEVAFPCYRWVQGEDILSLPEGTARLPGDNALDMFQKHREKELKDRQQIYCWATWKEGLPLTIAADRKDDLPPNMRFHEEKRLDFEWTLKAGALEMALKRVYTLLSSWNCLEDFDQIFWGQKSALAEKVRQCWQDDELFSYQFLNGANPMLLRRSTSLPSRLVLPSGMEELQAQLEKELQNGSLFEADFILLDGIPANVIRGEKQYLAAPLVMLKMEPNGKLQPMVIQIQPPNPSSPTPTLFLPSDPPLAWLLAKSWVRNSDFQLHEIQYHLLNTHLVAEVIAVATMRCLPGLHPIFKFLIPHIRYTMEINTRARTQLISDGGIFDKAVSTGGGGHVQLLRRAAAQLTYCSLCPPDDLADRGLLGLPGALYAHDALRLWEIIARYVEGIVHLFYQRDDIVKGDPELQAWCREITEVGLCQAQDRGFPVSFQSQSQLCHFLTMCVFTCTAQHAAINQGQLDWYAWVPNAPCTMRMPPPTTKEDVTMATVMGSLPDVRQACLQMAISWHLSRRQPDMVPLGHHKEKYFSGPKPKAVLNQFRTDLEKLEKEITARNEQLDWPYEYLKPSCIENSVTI
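150 nM 12hLO, 25 mM Hepes pH 7.0 + 0.01% Triton X-100; cpd preinc 15 min RT; 40 uM arachidonic acid, 30 min RT; Fe-XO 30 min; A573/A405 ratio as read-out.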
IMPase inh: qHTS Assay for Identifying the Cell-Membrane Permeable IMPase Inhibitors. Inositol monophosphatase 1 (Rattus norvegicus), P97697. CHO-M1 cells, IP1 accumulation, HTRF TR-FRET ratio. inhibition (IP1 accumulation), % at 46.1 µM. 120,000 tested, under 10 active. AID 901, 2007; active = well fitted curve in the direction sought with a large enough effect in the signal ratio, not every such curve was filed as active; inconclusive = small, poorly fitted or top-dose-only effect, or a change in a side signal; inactive = no such curve, though single readings can be large or run the other way; the % refers to the signal ratio;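 note: cells stimulated with carbachol in lithium chloride buffer; plate controls were DMSO basal wells for no effect and reference inhibitor wells for full effect; higher means more IMPase inhibition seen as more IP1 and lower FRET ratio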
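Carbachol-driven Gq signalling in CHO-M1 cells (2000/well) generates IP1. Compounds that block IMPase raise IP1 and so reduce the FRET signal from Eu-anti-IP1 and d2-IP1 after a 10 min room-temperature lysis.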
IMPase Li cell: qHTS Assay for Identifying the Cell-Membrane Permeable IMPase Inhibitors: Potentiation with Lithium. AID 1457, 2008. Potency, µM (titrated, usually from 59.4 µM), for inactives: at the highest dose activity, negative = IMPase inhibition, usual class: inhibitors. 0.35% of 210,000 active. CHO-M1 cells, IP1 TR-FRET (IP-One), carbachol + lithium;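 note: IP1 builds up when IMPase is blocked and the TR-FRET signal falls; potency is the fitted concentration of half-maximal effect; plate controls were basal vehicle for no effect and high inhibitor control for full effect; nearly all actives have a fitted effect of over 50% in size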
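Test compounds were applied to CHO-M1 cells previously cultured for 16–30 h at 2000 per well. A small lithium amount accompanied them; after 30 min at 37C, IP1 was quantified by TR-FRET.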
HPGD block: qHTS Assay for Inhibitors of HPGD (15-Hydroxyprostaglandin Dehydrogenase); AID 894, 2007; 15-hydroxyprostaglandin dehydrogenase [NAD(+)] (Homo sapiens), P15428; Potency, µM, inactives show at the top dose activity change, negative = inhibition, usual class: inhibitors; 4.3% of 150,000 active; purified HPGD, NADH fluorescence kinetic, PGE2 substrate; active = well fitted inhibition curve with a large enough effect, not every such curve was filed as active; inconclusive = small, poorly fitted or top-dose-only effect, or another doubt; inactive = no such curve, though single readings can be large or run the other way; note: potency is the fitted concentration of half-maximal effect
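NADH formation kinetics: reaction with 30 uM PGE2 and 1 mM NAD+ (final), 20 nM enzyme, Tris-HCl pH 8 with Tween 20, after 15 min compound preincubation at room temperature. Fluorescence change, last versus first of five reads.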
PNC assembly inh: High Content Assay for Compounds that inhibit the Assembly of the Perinucleolar Compartment | activity change (PNC), negative = inhibition, % at 10 µM | PC3M PTB-GFP, PNC prevalence imaging, 16 h; hits give low values | AID 2417, 2010 | 3.1% of 140,000 active;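 active = readout at or below -70, meaning at least 70% loss of cells showing the perinucleolar compartment, a nuclear body marking cancer cells; inconclusive = readout between -30 and a set limit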;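 note: plate controls were DMSO wells for no effect and camptothecin positive control wells for full effect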
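Read-out is percentage of cells bearing a perinucleolar compartment, from automated 20x imaging of fixed, Hoechst-stained PC3M PTB-GFP cells. Cells were seeded 4 h, then exposed 16 h to compound (23 nl of library stock) in duplicate plates.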
ALDH1A1 inh: qHTS Assay for Inhibitors of Aldehyde Dehydrogenase 1 (ALDH1A1); Potency, µM (top dose mostly 75.3 µM), inactives show at the highest dose activity, negative = inhibition, actives largely listed as inhibitors; 7.3% of 220,000 active; Aldehyde dehydrogenase 1A1 (Homo sapiens), P00352; Purified ALDH1A1, NADH fluorescence, propionaldehyde substrate; active = well fitted inhibition curve with a large enough effect, not every such curve was filed as active; inconclusive = small, poorly fitted or top-dose-only effect, or another doubt; inactive = no such curve, though single readings can be large or run the other way;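 note: potency is the fitted concentration of half-maximal effect; plate controls were no enzyme wells and a reference inhibitor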
Starred values were filed as active, the others as inactive; ? = inconclusive; nt = no result given; [ ] = dose if it differs, or a comment. Most compounds without a hit are left out; they make up all but 11% or so of the library. Unless noted, calls come from the whole dose curve; as a rule, active = well fitted curve in the direction sought with a large enough effect; inconclusive = small, poorly fitted or top-dose-only effect, or another doubt; inactive = no such curve, though single readings can be large; an effect the other way counts as inactive or inconclusive. Unless noted, % is set by controls: 0 for no effect and ±100 for the full control effect.

SMILES | ALOX12 inhib | IMPase inh | IMPase Li cell | HPGD block | PNC assembly inh | ALDH1A1 inh
O=C(NCc1ccc(F)cc1)c1cc2sccc2n1Cc1ccc(F)cc1 | -3% | 15 | 10% | ? | 205 | ?
CN(CC(CC(=O)Nc1nncs1)c1ccccc1)S(=O)(=O)c1ccc(Br)cc1 (centres undefined) | -25% | 9 | 18%[38.3 µM] | -10% | ? | 13µM*
CC(=O)C1=C(O)C(=O)N(C2CCCCC2)C1c1ccccc1 (centres undefined) | 8% | ? | -26% | -17% | -28 | 22µM*
CCN(CC(=O)Nc1sc2c(c1C#N)CCC(C)C2)Cc1nc2ccccc2c(=O)[nH]1 (centres undefined) | nt | nt | 5% | nt | nt | 25µM*
Cc1ccc(C)cc1 | -1% | nt | 3% | -13% | nt | -5%
COC(=O)c1cccc(NC(=O)CSc2nnnn2C)c1 | -1% | 9 | -8%[38.3 µM] | -9% | 26 | 14µM*
C/C(CC(=O)NC12CC3CC(CC(C3)C1)C2)=N\NC(=O)Cc1cccs1 | 4% | nt | 0% | -14% | -26 | 8.9µM*
Cc1ccc(S(=O)(=O)NCCOCCNS(=O)(=O)c2ccc(C)cc2)cc1 | -9% | 1 | -2%[38.3 µM] | 7% | -16 | 13µM*
NNC(=O)C1CC1c1ccccc1 (centres undefined) | -2% | ? | nt | nt | -17 | 4µM*
CC1=NN(Cc2ccccc2)C(=O)C1C(c1ccccc1)C(C#N)C#N (centres undefined) | -6% | 12 | -2%[38.3 µM] | 32µM* | 102 | ?
COc1ccc(C(=O)N2CCC3(CCCN(c4ncccn4)C3)CC2)cc1 | 0% | nt | -5% | -15% | nt | -6%
CCc1nc(SCC(=O)N2c3ccccc3Sc3ccccc32)c2ccccc2n1 | 0% | 11 | -1%[38.3 µM] | -3% | ? | ?
CC(C)Cc1cc(C(=O)Nc2ccc(F)cc2F)no1 | -3% | 15 | 22%[38.3 µM] | -17% | -11 | ?
O=C(O)c1cc2cc(Cl)ccc2[nH]1 | -4% | nt | -7% | -16% | nt | 4%
O=C(Cc1cnc2ncnn2c1)N1CCc2c([nH]c3ccccc23)C1c1ccccc1F (centres undefined) | nt | nt | 11% | nt | nt | 4.5µM*
CC1CCCN(Cc2c(O)ccc3c(=O)c(-c4ccccc4Cl)c(C(F)(F)F)oc23)C1 (centres undefined) | nt | -3 | nt | nt | nt | nt
CCOc1ccc(C(C)=O)cc1CSc1nc(C)cc(C)n1 | nt | nt | -6% | nt | nt | 4µM*
CCc1ccc(NC(=O)C2CCC(CNS(=O)(=O)c3cccs3)CC2)cc1 (centres undefined) | nt | 6 | nt | nt | nt | nt
O=C1N=C(N2CCN(c3ccccc3)CC2)S/C1=C/c1cccs1 | -9% | -8 | 8% | 16µM* | 76 | ?
CSc1nc(N)nc(SCC(=O)Nc2cccc(F)c2)c1C#N | -3% | 14 | 20% | 20µM* | -26 | 9%
CCOC(=O)N/N=C/c1ccc(N2CCOCC2)s1 | -3% | 32 | 33% | -24% | 25 | ?
O=C(Oc1ccc2c(=O)c(Cl)coc2c1)c1cccnc1 | 4% | 1 | -26%[38.3 µM] | -21% | -26 | 20µM*
COc1cccc(C2Nc3c(F)cc(Br)cc3C3C=CCC32)c1OC (centres undefined) | -4% | nt | 1% | -12% | 21 | 6%
O=C(O)c1cnc(-c2ccccc2)nc1Sc1ccccc1 | 6% | 8 | 4%[38.3 µM] | 14µM* | 67 | -2%
CC1CCN(c2nc3ccc(C(=O)N4CCN(Cc5ccc6c(c5)OCO6)CC4)cc3s2)CC1 | -5% | 24 | 18%[38.3 µM] | 18µM* | -19 | ?
COc1cccc(-c2nccc(NCc3ccccc3OC)n2)c1 | nt | nt | 37% | nt | nt | -12%

Bioassay records from PubChem.
